In PubChem BioAssay (EPA / NIEHS):
Inconclusive results are not listed. Activity calls are given as the source filed them. The calls were made as follows, unless noted: active = hit-call score of the fitted dose curve at least 0.9, where 1 is the maximum; inactive = score below 0.9.

Tests used:
[1] = ACEA_ER_80hr: ACEA Biosciences xCELLigence Real-Time Cell Analysis on Estrogen Receptor Agonism for Proliferation (AID 2282667; active = hit-call score of the fitted dose curve at least 0.9, where 1 is the maximum); settings: T47D proliferation, impedance (xCELLigence), 80 h
Summary of the method: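 Real-time impedance growth kinetics of human T-47D breast cells read 80 h after dosing, gain-of-signal fitted relative to DMSO. Compounds: 1:4 serial series, top final concentration 100 uM, n = 2.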

[2] = APR_HepG2_CellLoss_1hr: Apredica 1-hour HepG2 Assay for Cell Loss (AID 2282668); settings: high-content imaging;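 also: curves fitted both ways against DMSO so gain or loss of cells counts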
Summary of the method: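 HepG2 cells were treated for 1 h with compound at 0.39–200 uM, in duplicate, in 0.5% DMSO. After formaldehyde fixation, Hoechst 33342-stained nuclei were imaged on an ArrayScan to count cells. Data were fitted bidirectionally versus DMSO.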

[3] = APR_HepG2_NuclearSize_1hr: Apredica 1-hour HepG2 Assay for Nuclear Size (AID 2282670); settings: high-content imaging, actives raise or lower the signal
Summary of the method: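 HepG2 cells dosed 1 hr with 0.39–200 uM compound (0.5% DMSO), formaldehyde-fixed, Hoechst 33342-stained and imaged at 20x; nuclear diameter from nuclear stain, fitted bidirectionally against DMSO.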

[4] = APR_HepG2_p53Act_1hr: Apredica 1-hour HepG2 Assay for p53 Activation (AID 2282671); settings: high-content imaging, actives raise or lower the signal
Summary of the method: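 HepG2 cells treated 1 h with compound at 0.39–200 uM (10 concentrations, duplicate) in 0.5% DMSO. Formaldehyde-fixed, permeabilised cells immunostained for p53 with Hoechst 33342; high-content imaging, bidirectional fit versus DMSO.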

[5] = APR_HepG2_P-H2AX_1hr: Apredica 1-hour HepG2 Assay for H2AX Phosphorylation (AID 2282673); settings: high-content imaging, actives raise or lower the signal
Summary of the method: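 HepG2 dosed 1 hr at 0.39-200 uM (0.5% DMSO final), duplicate. Fixed in 3.7% formaldehyde, Triton permeabilized, immunostained for phospho-histone H2A.x (1:200) with Hoechst 33342; ArrayScan 20x imaging, bidirectional fit vs DMSO.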

[6] = APR_HepG2_MitoMass_1hr: Apredica 1-hour HepG2 Assay for Mitochondrial Mass (AID 2282674); settings: high-content imaging, actives raise or lower the signal
Summary of the method: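 HepG2 cells dosed 1 hr with 0.39-200 uM compound (0.5% DMSO), duplicate wells. Mitochondria stained with 250 nM MitoTracker Red CMXRos for 30 min before formaldehyde fixation, imaged at 20x by ArrayScan; bidirectional fit versus DMSO.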

[7] = APR_HepG2_StressKinase_1hr: Apredica 1-hour HepG2 Assay for Stress Kinase (AID 2282906); settings: HepG2 stress kinase (phospho-c-Jun) imaging, actives raise or lower the signal
Summary of the method: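 HepG2 cells dosed 0.39-200 uM (0.5% DMSO) for 1 h, then formaldehyde-fixed. Stress kinase read by phospho-c-Jun immunofluorescence using high-content imaging; bidirectional fit vs DMSO.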

[8] = APR_HepG2_NuclearSize_24hr: Apredica 24-hour HepG2 Assay for Nuclear Size (AID 2282907); settings: high-content imaging, actives raise or lower the signal
Summary of the method: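 HepG2 cells exposed 24 h to compounds at 0.39–200 uM (0.5% DMSO), fixed, Hoechst 33342 stained and imaged at 20x; nuclear diameter measured by automated image analysis, fitted bidirectionally against DMSO controls.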

[9] = APR_HepG2_CellLoss_24hr: Apredica 24-hour HepG2 Assay for Cell Loss (AID 2282908); settings: high-content imaging;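 as to AC50: fit in both directions so a hit may be cell loss or gain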
Summary of the method: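 HepG2 cells exposed 24 hr to 0.39–200 uM compound in duplicate at 0.5% v/v final DMSO. Cells fixed in 3.7% formaldehyde and Hoechst 33342-stained. Cell number came from nuclear imaging at 20x. Bidirectional fit versus DMSO.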

[10] = APR_HepG2_MicrotubuleCSK_24hr: Apredica 24-hour HepG2 Assay for Microtubule CSK Stabilty (AID 2282909); settings: HepG2 microtubule cytoskeleton imaging, actives raise or lower the signal
Summary of the method: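 HepG2 cells were treated 24 hr with compound at 0.39–200 uM in duplicate (0.5% DMSO final), then fixed and permeabilized. Alpha-tubulin immunofluorescence was imaged by high-content microscopy, with bidirectional fitting against DMSO and taxol as positive control.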

[11] = APR_HepG2_MitoticArrest_24hr: Apredica 24-hour HepG2 Assay for Mitotic Arrest (AID 2282910); settings: high-content imaging, actives raise or lower the signal
Summary of the method: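 Compounds are dosed onto HepG2 cells across ten concentrations up to 200 uM for 24 hr. Cells are then fixed in 3.7% formaldehyde, permeabilised, and labelled for phospho-histone H3 and nuclei; images are scored by cell cycle analysis and fitted bidirectionally relative to DMSO.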

[12] = APR_HepG2_MitoMembPot_24hr: Apredica 24-hour HepG2 Assay for Mitochondrial Membrane Potential (AID 2282911); settings: imaging, actives raise or lower the signal
Summary of the method: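 Mitochondrial membrane potential imaged via MitoTracker Red CMXRos (250 nM, 30 min pre-fixation) in fixed HepG2 cells with Hoechst nuclear identification. Ten concentrations 0.39–200 uM, 24 h treatment, 0.5% DMSO; CCCP as positive control.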

[13] = APR_HepG2_MitoMass_24hr: Apredica 24-hour HepG2 Assay for Mitochondrial Mass (AID 2282912); settings: high-content imaging, actives raise or lower the signal
Summary of the method: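 HepG2 cells exposed 24 hr to 0.39–200 uM compound, 0.5% v/v DMSO, in duplicate. Stained before fixation with 250 nM MitoTracker Red CMXRos for 30 min, then imaged at 20x with Hoechst nuclei. Fitted in both directions against DMSO.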

[14] = APR_HepG2_p53Act_24hr: Apredica 24-hour HepG2 Assay for p53 Activation (AID 2282913); settings: high-content imaging, actives raise or lower the signal;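 also: p53 protein immunofluorescence averaged per cell in HepG2 with Hoechst nuclei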
Summary of the method: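 Fluorescence imaging of formaldehyde-fixed HepG2 cells labelled for p53 and with Hoechst, 24 h after dosing (0.39–200 uM, duplicate wells, 0.5% v/v DMSO). Signal fitted in both directions relative to DMSO.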

[15] = APR_HepG2_CellCycleArrest_72hr: Apredica 72-hour HepG2 Assay for Cell Cycle Arrest (AID 2282914); settings: high-content imaging, actives raise or lower the signal
Summary of the method: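 Read-out: nuclear DNA content from Hoechst 33342 high-content imaging (20x, six fields/well) after 3.7% formaldehyde fixation, fitted bidirectionally against DMSO. Treatment was 72 h in HepG2, ten concentrations 0.39–200 uM, duplicate, 0.5% DMSO.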

[16] = APR_HepG2_MitoticArrest_1hr: Apredica 1-hour HepG2 Assay for Mitotic Arrest (AID 2282672); settings: high-content imaging, actives raise or lower the signal
Summary of the method: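 HepG2 cells exposed 1 hr to compounds at 0.39–200 uM (0.5% v/v DMSO final), then fixed in 3.7% formaldehyde and immunostained for phospho-histone H3 with Hoechst 33342. Mitotic arrest scored by automated fluorescence imaging, fitted bidirectionally versus DMSO.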

[17] = APR_HepG2_MitoMembPot_1hr: Apredica 1-hour HepG2 Assay for Mitochondrial Membrane Potential (AID 2282675); settings: imaging, actives raise or lower the signal
Summary of the method: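 HepG2 cells dosed 1 hour with 0.39–200 uM compound in duplicate, 0.5% DMSO final. MitoTracker Red CMXRos (250 nM, 30 min) loaded before formaldehyde fixation; fluorescence quantified by high-content imaging, bidirectional fitting versus DMSO.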

[18] = APR_HepG2_MicrotubuleCSK_1hr: Apredica 1-hour HepG2 Assay for Microtubule CSK Stabilty (AID 2282669); settings: HepG2 microtubule cytoskeleton imaging, actives raise or lower the signal
Summary of the method: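 HepG2 cells exposed 1 h to 0.39–200 uM compound (0.5% DMSO, duplicates), then formaldehyde-fixed, permeabilized and immunostained for alpha-tubulin with Hoechst nuclei. Imaged by ArrayScan high-content analysis; bidirectional fit versus DMSO.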

[19] = APR_HepG2_CellCycleArrest_24hr: Apredica 24-hour HepG2 Assay for Cell Cycle Arrest (AID 2282905); settings: imaging, actives raise or lower the signal;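 also: cell cycle arrest scored as ratio of 2N to 4N nuclear DNA content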
Summary of the method: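 Compounds at 0.39–200 uM (0.5% DMSO) for 24 h, then fixed and Hoechst 33342 stained. Cell-cycle analysis of nuclear DNA content by high-content imaging, fitted bidirectionally versus DMSO.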

Measured: AC50

CC(C)N1C(=O)c2ccccc2NS1(=O)=O
not listed: [16] | [17] | [18] | [19]
inactive: all other assays above

CO/N=C(/C1=NOCCO1)c1ccccc1Oc1ncnc(Oc2ccccc2Cl)c1F
active: [1] 10.5 µM | [12] 0.309 µM
not listed: [5] | [18] | [19]
inactive: all other assays above

COC(=O)c1c(C(F)F)nc(C(F)(F)F)c(C2=NCCS2)c1CC(C)C
active: [10] 91.6 µM
not listed: [5] | [16] | [17] | [19]
inactive: all other assays above

CC1(C)C(C(=O)OC(C#N)c2cccc(Oc3ccccc3)c2)C1(C)C (stereo not drawn)
not listed: [5] | [16] | [18] | [19]
inactive: all other assays above

N#CN=C1SCCN1Cc1ccc(Cl)nc1
not listed: [5] | [16] | [17] | [18] | [19]
inactive: all other assays above

COCC(C)N(C(=O)CCl)c1c(C)csc1C (stereo not drawn)
active: [19] 109 µM | [9] 115 µM | [14] 92.6 µM
not listed: [5] | [16] | [17] | [18]
inactive: all other assays above

CCCN(CC)CC1COC2(CCC(C(C)(C)C)CC2)O1 (stereo not drawn)
active: [10] 100 µM
not listed: [17] | [18]
inactive: all other assays above

Cc1cc(C)nc(Nc2ccccc2)n1
active: [19] 43.7 µM | [12] 75.7 µM | [15] 61.8 µM
not listed: [18]
inactive: all other assays above

COCc1cnc(C2=NC(C)(C(C)C)C(=O)N2)c(C(=O)O)c1 (stereo not drawn)
not listed: [4] | [5] | [14] | [16] | [17] | [19]
inactive: all other assays above
